CHX counter – counter-screen hit for Shiga toxin inhibitors, cycloheximide. cell reporter, cycloheximide protein synthesis inhibition counterscreen. max response, %. hit rate 12% among 300,000. AID 2314; in the data active means max response mostly above about 13%, no sharp cut-off; inactive means mostly below about 14%; further: read at 38.3 µM for the half of the compounds with a filed dose; 0% is about no effect
FMDV inh – foot and mouth disease virus antiviral activity | FMDV antiviral cell-based qHTS | Potency, µM (doses to about 57.9 µM), without a hit: top-dose activity change, negative = inhibition, usual class: inhibitors | hit rate 1.2% among 410,000 | AID 1159524; calls by dose curve; tested in HEK293T cells; further: read-out not given here; potency means the concentration at half of the fitted maximal effect; on the % scale 0 is the no-effect control and ±100 the full control effect; nearly all actives have a fitted effect of over 45% in size
Sm TGR inh – S. mansoni TGR enzyme inhibition. Q962Y6. AID 485364. purified TGR, DTNB reduction, TNB absorbance 405 nm. Potency, µM (highest dose often 114 µM), for the others: at the top dose activity change, negative = inhibition, usual class: inhibitors. hit rate 3% among 360,000; active means well fitted inhibition curve with a large enough effect; inconclusive means small, poorly fitted or top-dose-only effect; inactive means no such curve, though single readings can be large or run the other way; further: potency means the concentration at half of the fitted maximal effect; on the % scale 0 is the no-effect control and ±100 the full control effect; nearly all actives have a fitted effect of over 60% in size
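TGR 20 nM + NADPH 100 uM (dispensed conc.), cpd preinc 15 min RT; start with NADPH (500 uM addition) then DTNB (15 mM addition). Kinetic TNB absorbance, 405 nm filter. Four-parameter Hill fit across titration.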
Shiga toxin inh – inhibitors of Shiga toxin in Vero cells. AID 2315. hit rate 9.2% among 290,000. inhibition, % at 38.7 µM. Vero cells, Shiga toxin protein synthesis inhibition reporter; in the data active means inhibition mostly above about 28%, no sharp cut-off; inactive means mostly below about 43%; further: 0% is about no effect
Numbers without * were called inactive; ? = inconclusive; . = no result given; ! = repeats disagree. In the library only some 12% were active in any assay of this set; here they are far more common.

SMILES	CHX counter	FMDV inh	Sm TGR inh	Shiga toxin inh
CC(C)CC(=O)Nc1nnc(-c2ccco2)s1	29*	.	-19%	65
Cc1ccc(C(=O)Nc2nc3ccccc3c(=O)s2)cc1	43*	.	0%	101*
COc1ccc(CCC(=O)Nc2ccc3c(c2)OCCO3)cc1	26*	22%	-1%	39
Oc1ccc(/C=N/N(c2ccccc2)c2ccccc2)c(O)c1O	-3	.	40µM*	15
O=C(CN1CCN(Cc2ccc(F)cc2)C1=O)NCc1ccc(F)cc1	.	?	6%	.
CCC12CN3CC(C)(CN(C1)C3c1c(C)n(C)c3ccccc13)C2=O (stereo not given)	.	-14%	-1%	.
COc1cccc2cc(C(=O)N3CCN(c4ccc(C)cc4C)CC3)c(=O)oc12	3	17%	-18%	19
COc1cccc(NC(=O)CN(C)C(=O)c2cc(-c3ccc(F)cc3)nc3ccccc23)c1	.	?	-7%	.
CN1CCN(C(=S)c2ccc(-c3cc(Cl)ccc3Cl)o2)CC1	9	4%	11%	9
Cc1cccc(NC(=O)CSc2nnc(NC(=O)c3ccco3)s2)c1	26	0%	5%	43*
O=C(CCS(=O)(=O)c1ccccc1)Nc1nc2ccc(F)cc2s1	.	11%	?	.
CC1=C(C(=O)Nc2ccc(C)cc2Cl)C2(CCCCC2)OC1=O	.	-25%	-20%	.
CCc1nc2c(sc3nc4c(cc32)COC(C)(C)C4)c(=O)n1Cc1ccccc1	-4	20%	10%	-2
CCOC(=O)C1=C(C)N(CC(C)C)C(=O)/C1=C\c1ccc(OCC(=O)Nc2ccccc2)cc1	12	?	-2%	-1
Cc1c(C(=O)Oc2cc(N)n(S(C)(=O)=O)n2)cccc1[N+](=O)[O-]	-3	-9%	8.9µM*	-7
CS(=O)(=O)N1N=C(c2cccs2)CC1c1ccccc1O (stereo not given)	-2	0%	19%	-5
c1ccc2c(c1)CCN(C1=Nc3cccc4cccc1c34)C2	35*	-11%	-2%	49*
CC(Cc1cccs1)NC(=S)Nc1ccc(F)cc1 (stereo not given)	10*	26%	-3%	51*
COc1cccc(-c2ccc(NC(=O)C3CCCN(Cc4ccccn4)C3)cc2)c1 (stereo not given)	.	0%	.	.
CC(=O)NC(N(C#N)c1nc(Cl)nc(N(C)C)n1)C(Cl)(Cl)Cl (stereo not given)	0	-13%	40µM*	4
O=c1[nH]nc(-c2ccc(F)cc2)cc1-c1ccccc1	-2	-15%	-4%	-9
N#CCc1cnc2ccccc2n1	18*	-14%	-1%	69*
CCOc1cc(/C=C2\SC(=O)N(c3ccc(O)cc3)C2=O)ccc1O	9.3*	11%	-8%	50*
Cc1ccc(C2=NNC(C(O)C(O)C(O)C(C)O)S2)cc1 (stereo not given)	32*	66%	0%	107*
N#C/C(=C\c1ccc(Sc2nc3ccccc3[nH]2)o1)c1ccccc1	1	?	-25%	-5
SMILES	CHX counter	FMDV inh	Sm TGR inh	Shiga toxin inh
Cc1cc(O)c(C(=O)/C=C/c2ccccc2O)c(=O)o1	9	?	?	11
CN(C)c1ccc(CNc2ccc3c(c2)ncn3C)cc1	20*	-2%	35µM*	18
COc1ccccc1N1CCN(C(=O)c2cnn(-c3ccc(F)cc3F)c2C2CCNCC2)CC1	.	-6%	6%	.
Cc1ccccc1NC(=O)c1cnc2ccccn2c1=O	79*	-12%	13%	86*
COc1cccc(NC(=O)CSc2nc(=O)n(Cc3cccnc3)c3c2CCC3)c1	.	25%	1%	.
CC(C)(C)NC(=O)NC(=O)COc1ccc(Br)cc1Br	90*	?	-16%	136*
C/C(=N\NC(=S)NCc1ccccc1)c1cccc(Br)c1	49*	52%	6%	68*
O=C(Cn1c(=O)oc2cc(S(=O)(=O)NCc3ccccc3)ccc21)Nc1cccc(F)c1	.	41%	-1%	.
CC(C)C(=O)N1CCN(c2nc3ccc(Cl)cc3s2)CC1	36*	6%	-21%	62*
COc1ccccc1CN1CC(C(=O)NCCc2ccc(C)o2)CCC1=O (stereo not given)	13	18%	25µM*	-3
CN1C(=O)c2cccc(NCCCN3C(=O)c4ccccc4C3=O)c2C1=O	4	4%	-23%	-10
CCc1ccc(NC(=O)CC2C(=O)N(c3cccc(C)c3)C(=O)N2CCC(C)C)cc1 (stereo not given)	.	-5%	7%	.

High-throughput results deposited in PubChem BioAssay by National Center for Advancing Translational Sciences (NCATS).
